The whole screen tested about 5,500 compounds, of which about 2,000 (36%) were called active. About 18% were inconclusive and are not listed. No stated cut-off is given here; in the data, active means normalized growth mostly below about 0.91 (no sharp cut-off); inconclusive means no clear call, values can overlap the other calls; inactive means mostly above about 0.92. Some of the results follow.
Test: chemical genetic growth profiling, strain panel (AID 1159580);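 further: tested at 20 µM; growth read once vehicle control cultures reached saturation at 30 °C; 1 = growth at the plate median or of vehicle wells; lower values mean less growth of the strain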
Conditions: S. cerevisiae deletion strains, growth OD

Measured: normalized growth

CCOc1ccc2c(c1)C(C)=CC(C)(C)N2
inactive: locus YAL013W, strain DEP1, active compounds read low 0.99 | locus YAL021C, strain ccr4, active compounds read low 0.99 | locus YAL026C, strain drs2, active compounds read low 0.983 | locus YAL030W, strain snc1, active compounds read low 0.996 | locus YBL061C, strain skt5, active compounds read low 0.988 | locus YBR009C, strain hhf1, active compounds read low 0.996 | locus YBR021W, strain FUR4, active compounds read low 0.983 | locus YBR023C, strain chs3, active compounds read low 0.994 | locus YBR171W, strain sec66, active compounds read low 0.982 | locus YBR229C, strain ROT2, active compounds read low 0.986 | locus YBR231C, strain swc5, active compounds read low 0.991 | locus YBR279W, strain paf1, active compounds read low 0.99 | locus YCL011C, strain gbp2, active compounds read low 0.989 | locus YCL016C, strain dcc1, active compounds read low 0.995 | locus YCL029C, strain bik1, active compounds read low 0.959 | locus YCL061C, strain MRC1, active compounds read low 0.994 | locus YCL069W, strain vba3, active compounds read low 0.987 | locus YCR088W, strain abp1, active compounds read low 0.983 | locus YDL005C, strain med2, active compounds read low 0.974 | locus YDL035C, strain GPR1, active compounds read low 1.01 | locus YDL040C, strain nat1, active compounds read low 0.987 | locus YDL074C, strain BRE1, active compounds read low 0.973 | locus YDL101C, strain DUN1, active compounds read low 0.976 | locus YDL134C, strain PPH21, active compounds read low 0.983 | locus YDL185W, strain tfp1, active compounds read low 0.977 | locus YDL192W, strain arf1, active compounds read low 0.984 | locus YDR001C, strain nth1, active compounds read low 0.986 | locus YDR069C, strain doa4, active compounds read low 0.995 | locus YDR101C, strain arx1, active compounds read low 0.984 | locus YDR137W, strain rgp1, active compounds read low 1.01 | locus YDR150W, strain NUM1, active compounds read low 0.993 | locus YDR159W, strain sac3, active compounds read low 0.989 | locus YDR162C, strain NBP2, active compounds read low 0.99 | locus YDR195W, strain ref2 0.98 | locus YDR297W, strain sur2, active compounds read low 0.989 | locus YDR318W, strain mcm21, active compounds read low 0.987 | locus YDR334W, strain swr1, active compounds read low 0.975 | locus YDR335W, strain msn5, active compounds read low 0.995 | locus YDR388W, active compounds read low 0.984 | locus YDR392W, strain spt3, active compounds read low 0.95 | locus YDR502C, strain sam2, active compounds read low 0.993 | locus YEL003W, strain gim4, active compounds read low 0.992 | locus YEL037C, strain rad23, active compounds read low 0.984 | locus YEL061C, strain CIN8 (second series), active compounds read low 0.99 | locus YEL061C, strain CIN8, active compounds read low 0.997 | locus YER015W, strain faa2, active compounds read low 0.99 | locus YER016W, strain bim1, active compounds read low 0.999 | locus YER110C, active compounds read low 0.979 | locus YER111C, strain swi4, active compounds read low 0.982 | locus YER155C, strain BEM2 (second series), active compounds read low 0.98 | locus YER155C, strain BEM2, active compounds read low 0.989 | locus YER167W, strain BCK2, active compounds read low 1 | locus YFR010W, strain ubp6, active compounds read low 0.977 | locus YGL078C, strain dbp3, active compounds read low 0.991 | locus YGL086W, strain mad1, active compounds read low 1 | locus YGL167C, strain pmr1, active compounds read low 0.978 | locus YGL173C, strain kem1, active compounds read low 0.98 | locus YGL227W, strain vid30, active compounds read low 0.98 | locus YGL240W, strain doc1, active compounds read low 0.985 | locus YGL248W, strain PDE1, active compounds read low 0.985 | locus YGL253W, strain hxk2, active compounds read low 0.984 | locus YGR078C, strain PAC10, active compounds read low 0.981 | locus YGR135W, strain pre9, active compounds read low 0.974 | locus YGR229C, strain SMI1, active compounds read low 1.01 | locus YGR252W, strain gcn5, active compounds read low 1.07 | locus YHR013C, strain ard1, active compounds read low 0.977 | locus YHR027C, strain rpn1, active compounds read low 0.979 | locus YHR030C, strain SLT2, active compounds read low 0.994 | locus YHR079C, strain IRE1 (second series), active compounds read low 0.975 | locus YHR094C, strain hxt1, active compounds read low 0.988 | locus YHR129C, strain ARP1, active compounds read low 0.987 | locus YHR142W, strain chs7, active compounds read low 0.98 | locus YHR200W, strain rpn10, active compounds read low 0.978 | locus YIL066C, strain RNR3, active compounds read low 0.974 | locus YIL073C, strain SPO22, active compounds read low 0.981 | locus YIL125W, strain kgd1, active compounds read low 0.998 | locus YIR030C, strain dcg1, active compounds read low 0.981 | locus YJL092W, strain hpr5, active compounds read low 0.986 | locus YJL095W, strain BCK1 (second series), active compounds read low 0.99 | locus YJL095W, strain BCK1, active compounds read low 0.971 | locus YJL115W, strain asf1, active compounds read low 0.984 | locus YJL129C, strain trk1, active compounds read low 0.996 | locus YJL134W, strain LCB3, active compounds read low 0.994 | locus YJL154C, strain vps35, active compounds read low 0.98 | locus YJL164C, strain tpk1, active compounds read low 0.993 | locus YJL166W, strain qcr8, active compounds read low 1 | locus YJL168C, strain set2, active compounds read low 0.984 | locus YJL187C, strain SWE1 (second series), active compounds read low 0.964 | locus YJL187C, strain SWE1, active compounds read low 0.988
